Rows were chosen to be rich in hits. Some 19% of all compounds tested hit in one or more screens of this group.
Pf growth 48h: Primary qHTS for delayed death inhibitors of the malarial parasite plastid, 48 hour incubation; P. falciparum luciferase growth in erythrocytes, 48 h; Potency, µM (top dose mostly 28.7 µM), inactives show at the top dose activity change, negative = inhibition, usual class: inhibitors; 310,000 compounds, 5.9% hits; AID 504832, 2011; further: potency means the concentration at half of the fitted maximal effect; on the % scale 0 is the no-effect control and ±100 the full control effect
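Luciferase-expressing parasites in RBCs, 2% Hct / 0.1% parasitemia final; RPMI 1640 + 0.5% Albumax; 37 C, 5% CO2, one generation; luminescence read-out, lower signal = inhibition.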
Marburg entry inh: qHTS for inhibitors of binding or entry into cells for Marburg Virus. Marburg virus pseudotyped entry inhibition, cell reporter. Potency, µM (highest dose often 37.8 µM), without a hit: top-dose activity change, negative = inhibition, most hits filed as inhibitors. 300,000 compounds, 1.8% hits. AID 540276, 2011; calls by dose curve; tested in HEK293 cells; further: potency means the concentration at half of the fitted maximal effect; on the % scale 0 is the no-effect control and ±100 the full control effect
Pf growth 96h: Primary qHTS for delayed death inhibitors of the malarial parasite plastid, 96 hour incubation | P. falciparum luciferase reporter growth, 96 h | Potency, µM (titrated, usually from 28.7 µM), without a hit: top-dose activity change, negative = inhibition, most hits filed as inhibitors | 320,000 compounds, 6.9% hits; further: potency means the concentration at half of the fitted maximal effect; on the % scale 0 is the no-effect control and ±100 the full control effect
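Infected RBCs, 2% Hct / 0.05% parasitemia final; luciferase-reporter P. falciparum; cpd 96 h, 37 C, 5% CO2; luciferase detection reagent; luminescence.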
Cycloheximide cs: Cycloheximide Counterscreen for Small Molecule Inhibitors of Shiga Toxin; cell reporter, cycloheximide protein synthesis inhibition counterscreen; max response, %; 300,000 compounds, 12% hits; AID 2314, 2010; in the data active means max response mostly above about 13%, no sharp cut-off; inactive means mostly below about 14%; further: read at 38.3 µM for the half of the compounds with a filed dose; 0% is about no effect
Shiga inhibitor: A qHTS for Small Molecule Inhibitors of Shiga Toxin. Vero cells, Shiga toxin protein synthesis inhibition reporter. inhibition, % at 38.7 µM. 290,000 compounds, 9.2% hits. AID 2315, 2010; in the data active means inhibition mostly above about 28%, no sharp cut-off; inactive means mostly below about 43%; further: 0% is about no effect
Lassa entry inh: qHTS for Inhibitors of binding or entry into cells for Lassa Virus; Lassa virus pseudotype entry inhibition, cell reporter; Potency, µM (titrated, usually from 37.9 µM), inactives show at the top dose activity change, negative = inhibition, actives largely listed as inhibitors; 300,000 compounds, 1.2% hits; AID 540256, 2011; calls by dose curve; tested in HEK293 cells; further: potency means the concentration at half of the fitted maximal effect; on the % scale 0 is the no-effect control and ±100 the full control effect; nearly all actives have a fitted effect of over 50% in size
Numbers without * were called inactive; ? = inconclusive; / = no result shown; + = active, no number; [ ] = another dose, or the depositor's remark. Unless noted, the call rests on the fitted dose curve; in most records, active means well fitted inhibition curve with a large enough effect; inconclusive means small, poorly fitted or top-dose-only effect, or another doubt; inactive means no such curve, though single readings can be large or run the other way.

SMILES	Pf growth 48h	Marburg entry inh	Pf growth 96h	Cycloheximide cs	Shiga inhibitor	Lassa entry inh
CCOc1ccccc1NC(=O)CSc1nnc(Cc2cccn2C)n1-c1ccc(F)cc1	5.86µM*	5.0%	-26.3%	6.8	-1.0	/
O=C(Nc1cc(-c2nc3ccccc3s2)ccc1Cl)c1ccc2c(c1)OCO2	51.6%	-26.5%	36.4%	27.3*	51.6*	?
CCOC(=O)C1(C(F)(F)F)N=C(C(F)(F)F)Nc2cc(C)c(C)cc21 (stereo not drawn)	-4.2%	?	?	-4.1	-7.4	-5.1%
O=C(NCC1COc2ccccc2O1)c1ccc(Cl)c(S(=O)(=O)N2CCCC2)c1 (stereo not drawn)	9.28µM*	/	9.28µM*	/	/	/
CC(=O)N/N=C(/C)c1ccc(NC(=O)c2csc(C)c2C)cc1	229.6%	2.2%[46.1 µM]	-11.6%	40.5*	146.7*	?
O=C(NC1CCC(O)CC1)c1ccc(-c2ccc(Cl)cc2)o1 (stereo not drawn)	84.3%	?	121.3%	/	/	?
COc1ccc2c(c1)sc(=N)n2C	?	15.1%	3.7µM*	-6.4	-13.1	-0.2%
CC(=O)c1sc(-c2ccccc2)nc1C	20.0%[5.75 µM]	5.9%	-153.0%[5.75 µM]	34.9*	43.5	2.8%
O=C(c1cc(-c2ccc3c(c2)OCO3)on1)N1CCOCC1	87.1%	?	26.1%	20.1*	+	?
Cc1oc2cc3oc(=O)cc(C)c3cc2c1C	51.4%	/	34.4%	21.6*	24.0	/
O=C(c1ccc(COc2ccc(Cl)cc2Cl)o1)N1CCCC1	16.9%	1.2%	13.7%	33.2*	31.3	0.1%
COc1ccc(-c2nc3n(n2)C(c2cccnc2)C(C(N)=O)=C(C)N3)cc1 (stereo not drawn)	-10.4%	-21.7%	11.7µM*	-4.1	4.3	1.3%
COCC1CCN(C(=O)c2cc(COc3ccccc3SC)on2)C1 (stereo not drawn)	-0.6%	11.5%[46.1 µM]	?	-3.7	-8.6	-18.4%[46.1 µM]
CCOC(=O)c1[nH]c2ccccc2c1NC(=O)C1CCCC1	15.1%	0.1%	-8.1%	-5.7	-13.0	/
CN1CCCN(S(=O)(=O)c2cccc(C(F)(F)F)c2)c2nc3ccccc3nc21	-16.7%	/	17.5%	/	/	/
Cc1cc(C)c2c(=O)cc(C(=O)Nc3ccc(C)c(Cl)c3)oc2c1	/	7.8%[46.1 µM]	/	/	/	?
CCOC(=O)c1cc(-c2ccc(OC)cc2)nc2c1c(C)nn2CCC#N	5.22µM*	-19.5%	/	13.5	-11.3	-1.8%
CCc1ccc2c(CN3CCN(S(=O)(=O)c4ccccc4F)CC3)cc(=O)oc2c1	/	11.2µM*	/	/	/	?
COc1cccc2cc(-c3nc(-c4cccs4)cs3)c(=O)oc12	34.1%	?	?	37.3*	127.3*	-3.8%
CCOC(=O)c1c(C)[nH]c(C)c1S(=O)(=O)N1CCCC(C(=O)Nc2ncccc2C)C1 (stereo not drawn)	/	/	/	/	/	15.3%[46.1 µM]
CCC(C)c1ccc(Nc2ncccc2C#N)cc1 (stereo not drawn)	231.0%	?	395.8%	38.3*	69.3*	?
COc1ccc(Cl)cc1NC(=O)CN(C)C(=O)c1cc(=O)c2ccccc2o1	11.7µM*	/	?	/	/	/
CC1CN(C(=O)c2ccccc2Sc2ccccc2C#N)CC(C)O1 (stereo not drawn)	-9.2%	-4.9%	/	-1.0	-13.7	-2.9%
Cc1nc2sccn2c(=O)c1S(=O)(=O)NCc1ccccc1Cl	35.7%	/	?	-1.2	-6.8	/
Clc1ccc(OCCCCCN2CCCC2)c(Br)c1	-58.4%	?	?	10.6	12.2	?
SMILES	Pf growth 48h	Marburg entry inh	Pf growth 96h	Cycloheximide cs	Shiga inhibitor	Lassa entry inh
COCC(=O)Nc1ccc(C(C)C)cc1	114.1%	8.6%	/	36.5*	109.9*	1.1%
O=C(CSc1ncccn1)Nc1ccc2c(c1)CCC2	65.1%	/	82.7%	36.4*	128.5*	/
CC(C)(C)N(Cc1ccccc1)C(=O)COC(=O)c1ccc(Br)o1	?	/	-9.4%	/	/	/
O=C(Nc1cccc(Cl)c1)NC1CC2CCC1C2 (stereo not drawn)	3.4%	/	-19.0%	23.4*	/	/
CCCCCCOc1ccc(OCC(O)CN2C(=O)NC(C)(C)C2=O)cc1 (stereo not drawn)	69.4%	-1.5%	-18.8%[5.75 µM]	42.7*	174.6*	-29.8%
Fc1ccc(Cn2nnc(-c3ccc(CN4CCOCC4)cc3)n2)cc1	?	17.3%	-10.7%	9.2	11.2	-0.9%
CC(=O)N1CCc2cc(S(=O)(=O)NC3CCCc4ccccc43)ccc21 (stereo not drawn)	-8.1%	?	-12.3%	-1.8	-2.3	-20.6%
O=C(Nc1ccc(NC(=S)NC(=O)c2ccco2)cc1)c1ccccc1	?	?	-22.2%	0.8	25.4	4.8%[46.1 µM]
CCC1C(=O)NCCN1C(=O)c1cccc(OC2CCN(S(=O)(=O)N(C)C)CC2)c1 (stereo not drawn)	7.8%	/	31.5%	38.4*	52.1	/
Cc1nn(C)c(-c2n[nH]c(=S)n2-c2ccccc2)c1Cl	12.2%	?	9.8%	10.2	+	10.3%
O=C(NNC(=O)c1ccccc1O)c1ccc(Br)cc1	-10.9%	?	-5.2%	43.6*	/	-22.8%[46.1 µM]
COC(=O)c1cc(C)nc2c1c(C)nn2-c1ccccc1	-6.1%	/	13.2%	/	/	/
Cn1c(SCC(=O)c2ccccc2)ncc(C(=O)Nc2ccccc2)c1=O	0.0%	?	27.9%	/	/	12.5%
CCC1CCCCN1S(=O)(=O)c1ccc(NC(=O)C2CC(=O)N(C(C)(C)C)C2)cc1 (stereo not drawn)	/	1.0%[46.1 µM]	/	/	/	1.7%
Cc1nc(NC(=S)NC(=O)COc2ccccc2Cl)ccc1Br	29.2%	7.2%	-1.6%	0.3	13.7	4.0%
COc1ccc(C(=O)NNC(=O)C(=O)/C=C(\O)c2ccc(C)cc2)cc1	21.8%	-1.7%[46.1 µM]	23.0%	8.2	7.2	-3.3%[46.1 µM]
Cc1cccc(N=C2NC(=O)/C(=C/c3cccnc3)S2)c1C	13.1µM*	/	?	-0.4	-24.2	/
COC(=O)c1ccc(COc2ccccc2/C=C/C(=O)c2ccc(OCC(=O)O)cc2)cc1	?	?	1.47µM*	0.8	46.7	-26.4%[46.1 µM]
CSc1ncc(C(=O)Nc2ccccc2)cn1	32.0%	/	310.7%	-2.4	-1.9	/
CC(C)Oc1ccc(C(=O)NCC(c2ccc(N(C)C)cc2)N2CCCC2)cc1 (stereo not drawn)	/	/	/	/	/	-29.6%[46.1 µM]
CCn1nc(-c2ccccc2)nc2c(=O)n(C)c(=O)nc1-2	82.4%	0.891µM*	-15.7%	42.8*	48.3*	?
Cc1ccc(CNC(=O)Nc2cccc(C)c2)cc1	139.6%	/	-12.2%	37.3*	74.9*	/
COc1cc2c(cc1OC)C(c1cc3cc(OC)c(OC)cc3[nH]c1=O)N(C(=O)C1CC1)CC2 (stereo not drawn)	/	13µM*	5.9%	-2.6	26.7	25.9µM*

From PubChem BioAssay
